This note sets out measurements from PubChem BioAssay (NCI).

Among the test systems are SR leukemia; RPMI-8226 leukemia; OVCAR-8 ovarian; OVCAR-5 ovarian; OVCAR-4 ovarian; SK-OV-3 ovarian; IGROV1 ovarian; OVCAR-3 ovarian; NCI/ADR-RES ovarian; HS 578T breast.
What all share (test): NCI-60 one-dose screen, 48 h (100 = growth as untreated, 0 = no growth, -100 = all killed)
What all share (conditions): 10 µM

This is part of a sample that, as a whole, favours compounds with a hit. Of some 83,000 tested, about 20% had one in any assay.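 Treatment: one concentration, 48 hours, 96-well format. Scoring: percent growth, with anything below 10 considered active.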 Values without a mark were called inactive. Activity calls are given as the source filed them.

For `CC1(C)[C@@H](NCO)CC[C@]2(C)[C@H]3C(=O)C=C4[C@@H]5C[C@](C)(CO)CC[C@]5(C)CC[C@@]4(C)[C@]3(C)CC[C@@H]12`, the growth in the experiment with SR leukemia was 10.3%; with RPMI-8226 leukemia it was -1.48% (active); with OVCAR-8 ovarian it was 70.9%; in the experiment on OVCAR-5 ovarian it was 66.1%; in the experiment with OVCAR-4 ovarian, 55.4%; in the experiment on SK-OV-3 ovarian, 92.8%. Also, the growth was 53.8% in the experiment on IGROV1 ovarian, 85.4% in the experiment on OVCAR-3 ovarian and 56% in the experiment on NCI/ADR-RES ovarian.

For `CC(=O)Oc1ccccc1C(=O)Oc1ccc(C(=O)/C=C/c2ccncc2)cc1`, the growth is 7.37% (active) with SR leukemia; 13.6% in the experiment with RPMI-8226 leukemia; 30.8% with OVCAR-8 ovarian; 62.7% with OVCAR-5 ovarian; 59.9% in the experiment with OVCAR-4 ovarian; 96.7% in the experiment on SK-OV-3 ovarian. Besides, the growth with IGROV1 ovarian was 22.3%; in the experiment with OVCAR-3 ovarian, 19.5%; in the experiment with HS 578T breast it was 32.8%; in the experiment on NCI/ADR-RES ovarian it was 63.5%.

Regarding `O=C(/C=C/Nc1ccc(F)cc1F)c1ccc2c(c1)Nc1ccccc1S2`, the growth in the experiment on SR leukemia was 31.7%; with RPMI-8226 leukemia, 78.2%; in the experiment on OVCAR-8 ovarian, 64.6%; in the experiment on OVCAR-5 ovarian it was 86.8%; with OVCAR-4 ovarian it was 68.2%; with SK-OV-3 ovarian it was 95.2%. Besides, the growth with IGROV1 ovarian is 77.9%; in the experiment with OVCAR-3 ovarian, 100%; in the experiment with HS 578T breast it was 63%; with NCI/ADR-RES ovarian, 57.1%.

Consider `CN1CCN(c2ccc(C(=O)/C=C/c3ccc(OC(F)F)cc3)cc2)CC1`, for which the growth with SR leukemia is 6.8% (active); in the experiment with RPMI-8226 leukemia, 5.53% (active); with OVCAR-8 ovarian, 44.8%; in the experiment on OVCAR-5 ovarian, 80.3%; in the experiment with OVCAR-4 ovarian it was 59%; in the experiment on SK-OV-3 ovarian it was 76%. The growth was 27.5% with IGROV1 ovarian, 38.4% in the experiment on OVCAR-3 ovarian, 63.8% in the experiment on HS 578T breast and 54.7% in the experiment on NCI/ADR-RES ovarian.

Take `COc1ccc2[nH]c(=O)c(CSc3ccc(Nc4nccc(-c5ccc(Cl)cc5)n4)cc3)cc2c1`: the growth in the experiment with SR leukemia was 90.9%; in the experiment on RPMI-8226 leukemia, 81.3%; with OVCAR-8 ovarian, 70.3%; with OVCAR-5 ovarian, 96.6%; in the experiment with OVCAR-4 ovarian, 94.8%; with SK-OV-3 ovarian it was 119%. In addition, the growth in the experiment with IGROV1 ovarian was 105%; in the experiment on OVCAR-3 ovarian, 116%; in the experiment with HS 578T breast it was 63.8%; in the experiment on NCI/ADR-RES ovarian, 73.7%.

With `CCOC(=O)CNC(=O)CN(Cc1ccccc1)C(=O)[C@@]1(C)CCC[C@]2(C)[C@H]3CC4C(C(C)C)=C[C@]3(CC[C@H]21)[C@@H]1C(=O)CCC(=O)[C@H]41`, the growth in the experiment on SR leukemia is 8.03% (active); with RPMI-8226 leukemia, 19.8%; in the experiment with OVCAR-8 ovarian, 58.3%; in the experiment on OVCAR-5 ovarian it was 97.8%; with OVCAR-4 ovarian, 49.4%; in the experiment on SK-OV-3 ovarian, 96.6%. In addition, the growth is 18.2% in the experiment on IGROV1 ovarian, 61.1% in the experiment with OVCAR-3 ovarian and 47.9% in the experiment with NCI/ADR-RES ovarian.

As for `Cc1cc(C)nc(NS(=O)(=O)c2ccc(N/C(N)=N/c3nccc(-c4cccs4)n3)cc2)n1`, the growth with SR leukemia is 92.3%; in the experiment on RPMI-8226 leukemia, 87%; with OVCAR-8 ovarian, 101%; with OVCAR-5 ovarian, 107%; with OVCAR-4 ovarian, 93.6%; with SK-OV-3 ovarian, 84.4%. Moreover, the growth in the experiment on IGROV1 ovarian was 72.6%; in the experiment on OVCAR-3 ovarian it was 107%; in the experiment with HS 578T breast, 77.7%; with NCI/ADR-RES ovarian, 101%.

For `Nc1nnc(-c2c[nH]c3ccc(F)cc23)c(-c2c[nH]c3ncccc23)n1`, the growth in the experiment on SR leukemia was 20.6%; in the experiment with RPMI-8226 leukemia, 60.3%; with OVCAR-8 ovarian it was 46.7%; in the experiment on OVCAR-5 ovarian it was 78.8%; with OVCAR-4 ovarian, 81.4%; with SK-OV-3 ovarian, 92%. Besides, the growth with IGROV1 ovarian was 33.5%; in the experiment with OVCAR-3 ovarian, 59.3%; with HS 578T breast, 29.1%; in the experiment with NCI/ADR-RES ovarian, 101%.

For `O=C(Nc1cccc([N+](=O)[O-])c1)Nc1cccc([N+](=O)[O-])c1`, the growth with SR leukemia was 88.7%; with RPMI-8226 leukemia it was 31.9%; with OVCAR-8 ovarian, 88.7%; in the experiment on OVCAR-5 ovarian, 94.1%; in the experiment with OVCAR-4 ovarian, 73.6%; in the experiment on SK-OV-3 ovarian it was 129%. Also, the growth in the experiment on IGROV1 ovarian is 88.6%; with OVCAR-3 ovarian it was 60.7%; with HS 578T breast it was 92.5%; with NCI/ADR-RES ovarian, 65.4%.

Take `O=c1cc(-c2ccccc2)oc2cc(OCCCNCc3ccccc3)cc(O)c12`: the growth with SR leukemia is -24.8% (active); with RPMI-8226 leukemia it was -26.8% (active); with OVCAR-8 ovarian, -90.5% (active); in the experiment on OVCAR-5 ovarian, 75.5%; in the experiment on OVCAR-4 ovarian, -16.2% (active); with SK-OV-3 ovarian it was 30.1%. For the same molecule, the growth is 9.54% (active) with IGROV1 ovarian, 16.2% in the experiment with OVCAR-3 ovarian, -4.99% (active) in the experiment on HS 578T breast and -77.9% (active) in the experiment with NCI/ADR-RES ovarian.

On to `COc1ccc2cc([C@H](C)C(=O)NCc3ccccc3)ccc2c1`, for which the growth is 29.8% with SR leukemia; 25.1% in the experiment with RPMI-8226 leukemia; 32.7% with OVCAR-8 ovarian; 53.8% in the experiment with OVCAR-5 ovarian; 53.5% in the experiment on OVCAR-4 ovarian; 40.6% in the experiment with SK-OV-3 ovarian. In addition, the growth is 46.9% in the experiment on IGROV1 ovarian, 19.9% in the experiment on OVCAR-3 ovarian, 16.8% in the experiment with HS 578T breast and -10% (active) in the experiment with NCI/ADR-RES ovarian.

Regarding `CN1C(=O)N(C)C2SC(N/N=C/C=C/c3ccccc3)=NC21` (configuration not stated), the growth in the experiment with SR leukemia is 13.2%; in the experiment on RPMI-8226 leukemia it was 77.1%; with OVCAR-8 ovarian, 93.1%; with OVCAR-5 ovarian, 92.8%; in the experiment on OVCAR-4 ovarian, 72.4%; in the experiment on SK-OV-3 ovarian, 98.4%. Moreover, the growth with IGROV1 ovarian was 68.5%; with OVCAR-3 ovarian, 28.8%; in the experiment with NCI/ADR-RES ovarian, 73.9%.

For the molecule `COc1cc(/C=C/C(=O)c2ccc(F)cc2)ccc1Oc1nc(Nc2ccc(F)cc2)nc(N(C)C)n1`, the growth with SR leukemia is 4.07% (active); in the experiment with RPMI-8226 leukemia, 24.2%; in the experiment with OVCAR-8 ovarian, 42.7%; in the experiment on OVCAR-5 ovarian, 93.1%; with OVCAR-4 ovarian, 56.1%; in the experiment with SK-OV-3 ovarian it was 103%. In addition, the growth is 93.8% in the experiment with IGROV1 ovarian, 64.2% with OVCAR-3 ovarian, 59.3% in the experiment with HS 578T breast and 50.6% in the experiment on NCI/ADR-RES ovarian.
